Whole data set: some 140,000 sequences, median “enrichment ratio after two sorts for PhoP signalling” near 0, cut for the highest 2% near 11. The entries come from a sample that favours the highest values as a whole.

Sequences and labels used below:
B1: PhoQ; a variant is named by its letters at X, in order, P23837 (parent)
chain: MKKLLRLFFPLSLRVRFLLATAAVVLVLSLAYGMVALIGYSVSFDKTTFRLLRGESNLFYTLAKWENNKLHVELPENIDKQSPTMTLIYDENGQLLWAQRDVPWLMKMIQPDWLKSNGFHEIEADVNDTSLLLSGDHSIQQQLQEVREDDDDAEMTHSVAVNVYPATSRMPKLTIVVVDTIPVELKSSYMVWSWFIYVLSANLLLVIPLLWVAAWWSLRPIEALAKEVRELEEHNRELLNPATTRELTSLVRNLNRLLKSERERYDKYRTTLTDLTHSLKTPLXXLQXXLRSLRSEKMSVSDAEPVMLEQISRISQQIGYYLHRASMRGGTLLSRELHPVAPLLDNLTSALNKVYQRKGVNISLDISPEISFVGEQNDFVEVMGNVLDNACKYCLEFVEISARQTDEHLYIVVEDDGPGIPLSKREVIFDRGQRVDTLRPGQGVGLAVAREITEQYEGKIVAGESMLGGARMEVIFGRQHSAPKDE

In this assay the parent is B1. Description: enrichment ratio after two sorts for PhoP signalling (ratio (wild type AVST 3.29)); higher = more functional. The settings on record: with PhoP (E. coli).
Regarding FDQC, the enrichment ratio is ≤ 0.25.
With HRRK the figure was ≤ 0.25; with GSPQ, ≤ 0.25; with QRFG, ≤ 0.25.
Under QQFA stands ≤ 0.25; under WQFG, ≤ 0.25; under QEFG, 30.8.
With QKFG the figure was ≤ 0.25; with QQFG, 20.2; with YSKV, ≤ 0.25.
On to PITH, for which the enrichment ratio is ≤ 0.25.
Under YICL stands 3.21; under AEVT, 15.3; under AENT, 10.7.
In the case of AELT, the enrichment ratio came out at 6.58.
With AEEV the figure was 2.19; with AEAV, 15.8.
AEAT: the enrichment ratio is 47.1.
Under ADAL stands ≤ 0.25.
As for AEYV, the enrichment ratio was ≤ 0.25.
With AEFT the figure was 6.27; with AEYT, 2.16; with AAAL, 4.97.
Regarding AEAL, the enrichment ratio was 18.2.
With FMVL the figure was ≤ 0.25; with SFSW, ≤ 0.25.
With TSQR the figure was ≤ 0.25; with MHEF, ≤ 0.25.
Under INEK stands ≤ 0.25; under HTRD, ≤ 0.25.
In the case of IMKH, the enrichment ratio is ≤ 0.25.
With GQND the figure was ≤ 0.25; with FWMY, ≤ 0.25.
For the variant RETL, the enrichment ratio was ≤ 0.25.
Turning to VEGG, the enrichment ratio was ≤ 0.25.
With ECSV the figure was ≤ 0.25; with IAKM, ≤ 0.25.
With AEAS the figure was 21.3; with AQST, 5.3.
For AEIY, the enrichment ratio worked out at 14.8.
Under AEQY stands 17.1.
Under AEST stands 18.4; under AQQY, ≤ 0.25; under AEAG, 7.71.
Under ARST stands ≤ 0.25; under AEAM, 5.95.
Turning to ADIY, the enrichment ratio is ≤ 0.25.
Under AEQP stands ≤ 0.25; under ANIY, 0.312; under MKWE, ≤ 0.25.
For PDNP, the enrichment ratio was ≤ 0.25.
Under PQPV stands ≤ 0.25.
INLG: the enrichment ratio was 2.36.
With DREC the figure was ≤ 0.25; with VNMC, 1.44; with AEAW, ≤ 0.25.
Regarding AERY, the enrichment ratio was ≤ 0.25.
With AEDY the figure was ≤ 0.25; with AEAN, 28.2.
Under AEIN stands 1.09; under AIWT, ≤ 0.25.
With AEYI the figure was 3.12; with AEAI, 14.2; with AEYM, 3.72.
AEAY: the enrichment ratio was 39.2.
AEWT: the enrichment ratio was 22.1.
Under AEKA stands ≤ 0.25; under ITKR, ≤ 0.25.
With SVFT the figure was ≤ 0.25; with VISK, ≤ 0.25.
With LWWA the figure was ≤ 0.25.
As to NMII, the enrichment ratio was ≤ 0.25.
For TPVN, the enrichment ratio is ≤ 0.25.
Under FWRY stands ≤ 0.25; under SCFG, ≤ 0.25; under ITNE, ≤ 0.25.
With TRFM the figure was ≤ 0.25; with GRSR, ≤ 0.25; with PKLW, ≤ 0.25.
ECFL: the enrichment ratio is ≤ 0.25.
For NQDT, the enrichment ratio was ≤ 0.25.
Turning to AEAD, the enrichment ratio is ≤ 0.25.
With AEYQ the figure was ≤ 0.25.
Under AEAA stands 12.1; under AEYY, ≤ 0.25.
With AENY the figure was 5.26; with AEGY, 43.4.

Values taken from a collection of fitness landscapes (doi:10.1126/science.1257360).
